# From PubChem BioAssay AID488777 (Sanford-Burnham Center for Chemical Genomics, 2010)
# A number with no mark means an inactive call. How the calls were made is not given here.
# Experiment: AlphaScreen signal interference by SUMOylation inhibitors, SAR follow-up, artefact control for SUMOylation inhibitor project, biochemical (AID 488777)
# Settings: purified counter-screen enzymes, TR-FRET, 60 min
structure (smiles),measurement,value
CCCCNC(=O)c1c(NC(=O)c2ccccc2)n(Cc2ccccc2)c2nc3ccccc3nc12,IC50,> 100 µM
